Test results taken from PubChem BioAssay AID720690 (Broad Institute, 2013).
Results with a measured potency or affinity are listed apart. Unmarked numbers belong to inactive results.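 How the source made its calls: active means every repeat run showing a signal drop whose fitted half-maximal concentration is at most twice the top tested concentration; inconclusive means repeat runs disagree, or flat partial drop, or poor fit; inactive means the rest.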

Experiment: general mammalian cell viability loss – activator set, cherry-pick, cytotoxicity control for miR-122 modulator project, dose response (AID 720690);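 further: 0% = neutral control wells and -100% = MG132 cytotoxic control wells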
Conditions: HEK293T viability, CellTiter-Glo luminescence, 48 h; series mostly up to 26 µM; activity change, negative = cytotoxicity: at the top concentration

Question: For `COCC(=O)Nc1ccc2c(c1)C(=O)N(C)[C@@H]1CC[C@@H](CC(=O)NC3CCCC3)O[C@@H]1CO2`, which “activity change, negative = cytotoxicity” value is on record?
Answer: The value was 3.21% [at 23.5 µM].

Question: With `Cc1cc(C)nc(NS(=O)(=O)c2ccc(NC(=S)NC(=O)C3CCCC3)cc2)n1` as the compound, how does the “activity change, negative = cytotoxicity” value read?
Answer: The value was -1.38%.

Question: With `COC(=O)C[C@@H]1CC[C@@H]2[C@H](COc3ccc(NS(=O)(=O)c4ccc(F)cc4)cc3C(=O)N2C)O1` as the compound, how does the “activity change, negative = cytotoxicity” value read?
Answer: Its value is -7.83%.

Question: With `Cc1nnsc1Sc1cccc(C(F)(F)F)c1` as the compound, how does the “activity change, negative = cytotoxicity” value read?
Answer: Its value is 2.48%.

Question: Which “activity change, negative = cytotoxicity” value does the source give for `COc1ccc(-c2oc3ncnc(NCCCN4CCOCC4)c3c2-c2ccc(OC)cc2)cc1` here?
Answer: Its value is -33.6%.

Question: With `Cc1cc(C(=O)Nc2ccc3c(c2)C(=O)N(C)[C@@H]2CC[C@@H](CC(=O)N[C@H](C)c4ccccc4)O[C@H]2CO3)no1` as the compound, how does the “activity change, negative = cytotoxicity” value read?
Answer: Its value is 11.4%.

Question: Which “activity change, negative = cytotoxicity” value does the source give for `C/C=C/c1ccc([C@H]2[C@@H](CO)N(C(=O)C3CC3)[C@H]2CN(C)C(=O)CC2CC2)cc1` here?
Answer: The value was -21.8%.

Question: Which “activity change, negative = cytotoxicity” value does the source give for `COc1cccc(C(=O)Nc2ccc3c(c2)C(=O)N(C)[C@@H]2CC[C@@H](CC(=O)NCc4ccc(F)cc4)O[C@@H]2CO3)c1` here?
Answer: The value was -2.6%.

Question: With `COC(=O)C[C@@H]1CC[C@@H]2[C@H](COc3ccc(NC(=O)Nc4cccc(F)c4)cc3C(=O)N2C)O1` as the compound, how does the “activity change, negative = cytotoxicity” value read?
Answer: The value was -1.64%.

Question: For `CNC(=O)C[C@H]1CC[C@@H]2[C@H](COc3ccc(NC(=O)Nc4cccc(F)c4)cc3C(=O)N2C)O1`, which “activity change, negative = cytotoxicity” value is on record?
Answer: The value was -6.54%.

Question: Which “activity change, negative = cytotoxicity” value does the source give for `CN(C[C@@H]1[C@@H](c2ccccc2)[C@H](CO)N1C(=O)C1CCC1)C(=O)c1ccccn1` here?
Answer: Its value is -5.49%.

Question: Which “activity change, negative = cytotoxicity” value does the source give for `COc1ccc(S(=O)(=O)N(C)C[C@@H]2Oc3cc(-c4cccc(F)c4)ccc3S(=O)(=O)N([C@H](C)CO)C[C@H]2C)cc1` here?
Answer: The value was -32.3%.

Question: With `Cc1nc(C)c(C(=O)Nc2ccc(Oc3ccccc3)cc2)o1` as the compound, how does the “activity change, negative = cytotoxicity” value read?
Answer: Its value is -11.6%.

Question: Which “activity change, negative = cytotoxicity” value does the source give for `COc1ccc(C(=O)N2C[C@H]3[C@@H](c4ccccc42)[C@@H](CO)N3C(=O)Cc2ccccn2)cc1` here?
Answer: Its value is -2.33%.

Question: Which “activity change, negative = cytotoxicity” value does the source give for `C[C@H](CO)N1C[C@H](C)[C@H](CN(C)C(=O)C2CCC2)Oc2cc(-c3ccc(C(=O)N(C)C)cc3)ccc2S1(=O)=O` here?
Answer: The value was 3.87%.

Question: For `CCCNC(=O)N1[C@H](CO)[C@H](c2ccc(-c3ccccc3)cc2)[C@@H]1CNC(C)=O`, which “activity change, negative = cytotoxicity” value is on record?
Answer: Its value is -2.1%.

Question: With `CC(=O)Nc1ccc2c(c1)C(=O)N(C)[C@@H]1CC[C@H](CC(=O)NC3CCCCC3)O[C@H]1CO2` as the compound, how does the “activity change, negative = cytotoxicity” value read?
Answer: The value was 0.802% [at 23.5 µM].

Question: Which “activity change, negative = cytotoxicity” value does the source give for `CN1C(=O)c2cc(NC(=O)c3cccs3)ccc2OC[C@H]2O[C@H](CC(=O)NCC(F)(F)F)CC[C@H]21` here?
Answer: Its value is -1.19%.

Question: Which “activity change, negative = cytotoxicity” value does the source give for `C[C@H](NC(=O)C[C@@H]1CC[C@H]2[C@H](COc3ccc(NS(=O)(=O)c4ccc(Cl)cc4)cc3C(=O)N2C)O1)c1ccccc1` here?
Answer: The value was -12.7%.

Question: With `CCNC(=O)C[C@H]1CC[C@H]2[C@@H](COc3ccc(NC(=O)c4ccccc4)cc3C(=O)N2C)O1` as the compound, how does the “activity change, negative = cytotoxicity” value read?
Answer: Its value is -7.25%.

Question: With `COc1cccc(NC(=O)N(C)C[C@@H]2Oc3ncc(C#Cc4ccncc4)cc3C(=O)N([C@@H](C)CO)C[C@H]2C)c1` as the compound, how does the “activity change, negative = cytotoxicity” value read?
Answer: The value was -11.6%.

Question: Which “activity change, negative = cytotoxicity” value does the source give for `CNC(=O)C[C@@H]1CC[C@@H]2[C@@H](COc3ccc(NC(=O)Cc4cccs4)cc3C(=O)N2C)O1` here?
Answer: Its value is 11.6%.

Question: With `CCCNC(=O)Nc1ccc2c(c1)OC[C@H](C)N(CCC)C[C@H](C)[C@H](OC)CN(C)C2=O` as the compound, how does the “activity change, negative = cytotoxicity” value read?
Answer: The value was -12.6%.

Question: Which “activity change, negative = cytotoxicity” value does the source give for `CC(=O)N1[C@H](CN(C(=O)c2ccc(F)cc2)C(C)C)[C@H](c2ccccc2)[C@@H]1CO` here?
Answer: The value was -14.4% [at 23.5 µM].

Question: Which “activity change, negative = cytotoxicity” value does the source give for `COCCN(C[C@H]1[C@@H](c2ccccc2)[C@H](CO)N1C(=O)C1CCC1)C(C)=O` here?
Answer: The value was 7.16%.

Question: Which “activity change, negative = cytotoxicity” value does the source give for `COC(=O)C[C@@H]1CC[C@H]2[C@@H](COc3ccc(NC(=O)c4ccc(C(F)(F)F)cc4)cc3C(=O)N2C)O1` here?
Answer: Its value is -25.1% [at 23.5 µM].

Question: For `Cc1ccc(-c2nnn(CC(=O)N(CC(=O)NCC3CCCO3)c3ccccc3)n2)o1` (stereo not given), which “activity change, negative = cytotoxicity” value is on record?
Answer: The value was 16.4%.

Question: With `C/C=C/c1ccc([C@@H]2[C@H](CO)N(Cc3ccccn3)[C@H]2CNC(=O)CC)cc1` as the compound, how does the “activity change, negative = cytotoxicity” value read?
Answer: Its value is 10.8%.

Question: Which “activity change, negative = cytotoxicity” value does the source give for `O=C(c1ccccc1)N1C[C@H]2[C@@H](c3ccccc31)[C@@H](CO)N2C(=O)CN1CCOCC1` here?
Answer: Its value is 1.14%.

Question: Which “activity change, negative = cytotoxicity” value does the source give for `CN(C[C@H]1[C@H](c2ccccc2)[C@@H](CO)N1CC1CC1)C(=O)c1cccc(F)c1` here?
Answer: The value was -1.25% [at 23.5 µM].

Question: With `C/C=C/c1ccc2c(c1)O[C@H](CN(C)C(=O)c1cnccn1)[C@H](C)CN([C@@H](C)CO)S2(=O)=O` as the compound, how does the “activity change, negative = cytotoxicity” value read?
Answer: The value was -5.55%.

Question: Which “activity change, negative = cytotoxicity” value does the source give for `COc1ccc(CN2CCOC2=O)cc1OC` here?
Answer: The value was -2.26%.

Question: For `CN1C(=O)c2cc(NC(=O)c3ccccc3F)ccc2OC[C@H]2O[C@@H](CC(=O)NCc3ccc4c(c3)OCO4)CC[C@@H]21`, which “activity change, negative = cytotoxicity” value is on record?
Answer: The value was -4.16%.

Question: Which “activity change, negative = cytotoxicity” value does the source give for `CO[C@H]1CN(C)C(=O)c2ccc(NS(C)(=O)=O)cc2OC[C@H](C)N(C(=O)CN(C)C)C[C@H]1C` here?
Answer: Its value is -3.42%.

Question: For `CCCNC(=O)N1C[C@@H]2[C@H](c3ccccc31)[C@H](CO)N2C(=O)C1CCOCC1`, which “activity change, negative = cytotoxicity” value is on record?
Answer: Its value is -4.34%.

Question: Which “activity change, negative = cytotoxicity” value does the source give for `COCC(=O)Nc1ccc2c(c1)C(=O)N(C)[C@@H]1CC[C@H](CC(=O)NCc3ccccc3F)O[C@H]1CO2` here?
Answer: The value was -13.2%.

Question: Which “activity change, negative = cytotoxicity” value does the source give for `COC(=O)C[C@H]1CC[C@@H]2[C@@H](COc3ccc(NC(=O)Nc4ccc(Cl)cc4)cc3C(=O)N2C)O1` here?
Answer: The value was -8.59%.

Question: For `O=C(c1cccnc1)N1C[C@H]2[C@@H](c3ccccc31)[C@H](CO)N2C(=O)Nc1ccccc1`, which “activity change, negative = cytotoxicity” value is on record?
Answer: Its value is 0.123%.

Question: Which “activity change, negative = cytotoxicity” value does the source give for `C/C=C/c1ccc2c(c1)O[C@H](CN(C)C(=O)NCCC)[C@H](C)CN([C@@H](C)CO)S2(=O)=O` here?
Answer: The value was 1.6%.

Question: With `CC(=O)N1[C@H](CO)[C@@H](c2ccccc2)[C@H]1CN(CC(C)C)C(=O)c1ccccn1` as the compound, how does the “activity change, negative = cytotoxicity” value read?
Answer: The value was 7.05% [at 23.5 µM].
